# According to the supplement of paper PMC8728848:
# Many of the other results were omitted from the sample, so the strongest signals are more common in it than they were.
# B1: Tap1 (Sordaria macrospora), Q50IV4 (protein)
# chain: MSHHHHHHHHYTLHLRLINDTSDTLTLVEQTSWWGKNTIWSQVRSTGVHVLSMAASGSSGMLRFQTSKGDFFAVAVGVHNYKRWCDVLVDTADEAPLTKLHPKYYDDKDAKYQALWAQASEFEAKSKSGKTVRIKFYQADGNVLRATVEYL
# How the values were obtained:
# Assay in all cases: glycan array binding signal (z-score within array); higher = stronger binding
# Conditions in all cases: glycan notation: IUPAC condensed, linker removed
# Fuc(a1-2)Gal(b1-3)GalNAc = molecular target: Fuc(a1-2)Gal(b1-3)GalNAc
# Method in brief: (§1)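 Arrays were curated from the Consortium for Functional Glycomics database, 3228 in total, and kept only where the protein sequence was available. Binding is expressed as a within-array Z-score. This score was averaged across arrays of the same protein sequence at different concentrations or buffers and across linkers, and negative values can be read as non-binding.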
# [1] = molecular target: Fuc(a1-2)[Gal(a1-3)]Gal(b1-4)Glc
# Method in brief: as §1
# [2] = molecular target: Fuc(a1-2)[Gal(a1-3)]Gal(b1-4)GlcNAc(b1-2)Man(a1-3)[Fuc(a1-2)[Gal(a1-3)]Gal(b1-4)GlcNAc(b1-2)Man(a1-6)]Man(b1-4)GlcNAc(b1-4)GlcNAc
# Method in brief: as §1
# [3] = molecular target: Fuc(a1-2)[Gal(a1-4)]Gal(b1-4)GlcNAc
# Method in brief: as §1
# [4] = molecular target: Fuc(a1-2)[GalNAc(a1-3)]Gal(b1-3)GalNAc(a1-3)[Fuc(a1-2)]Gal(b1-4)GlcNAc
# Method in brief: as §1
# [5] = molecular target: Gal(a1-4)Gal(b1-3)GlcNAc(b1-2)Man(a1-3)[Gal(a1-4)Gal(b1-3)GlcNAc(b1-2)Man(a1-6)]Man(b1-4)GlcNAc(b1-4)GlcNAc
# Method in brief: as §1
# Gal(a1-6)Glc = molecular target: Gal(a1-6)Glc
# Method in brief: as §1
# Gal(b1-2)Gal = molecular target: Gal(b1-2)Gal
# Method in brief: as §1
# [6] = molecular target: Gal(b1-3)Gal(b1-4)GlcNAc(b1-2)Man(a1-3)[Gal(b1-3)Gal(b1-4)GlcNAc(b1-2)Man(a1-6)]Man(b1-4)GlcNAc(b1-4)GlcNAc
# Method in brief: as §1
# Gal(b1-3)GalNAc = molecular target: Gal(b1-3)GalNAc
# Method in brief: as §1
# [7] = molecular target: Gal(b1-3)GlcNAc(b1-2)[Gal(b1-3)GlcNAc(b1-6)]Man(a1-6)[Gal(b1-3)GlcNAc(b1-2)Man(a1-3)]Man(b1-4)GlcNAc(b1-4)GlcNAc
# Method in brief: as §1
# [8] = molecular target: Gal(b1-3)GlcNAc(b1-3)Gal(b1-4)Glc
# Method in brief: as §1
# [9] = molecular target: Gal(b1-3)[Neu5Ac(a2-6)]GalNAc
# Method in brief: as §1
# [10] = molecular target: Gal(b1-3)[Neu5Ac(b2-6)]GalNAc
# Method in brief: as §1
# Gal(b1-4)GlcNAc = molecular target: Gal(b1-4)GlcNAc
# Method in brief: as §1
# [11] = molecular target: Gal(b1-4)GlcNAc(b1-3)Gal(b1-4)Glc
# Method in brief: as §1
# [12] = molecular target: Gal(b1-4)GlcNAc(b1-3)[Gal(b1-4)GlcNAc(b1-6)]Gal(b1-4)GlcNAc
# Method in brief: as §1
# [13] = molecular target: Gal(b1-4)GlcNAc(b1-6)Gal(b1-4)GlcNAc
# Method in brief: as §1
# Gal3S(b1-3)GalNAc = molecular target: Gal3S(b1-3)GalNAc
# Method in brief: as §1
# [14] = molecular target: GlcNAc(a1-4)Gal(b1-4)GalNAc
# Method in brief: as §1
# [15] = molecular target: GlcNAc(a1-4)Gal(b1-4)GlcNAc(b1-3)Gal(b1-4)Glc
# Method in brief: as §1
# [16] = molecular target: GlcNAc(b1-2)Gal(b1-3)GalNAc
# Method in brief: as §1
# [17] = molecular target: GlcNAc(b1-3)Gal(b1-3)GalNAc
# Method in brief: as §1
# GlcNAc(b1-3)GalNAc = molecular target: GlcNAc(b1-3)GalNAc
# Method in brief: as §1
# Kdn(a2-3)Gal(b1-3)GalNAc = molecular target: Kdn(a2-3)Gal(b1-3)GalNAc
# Method in brief: as §1
# Neu5Ac(a2-3)Gal = molecular target: Neu5Ac(a2-3)Gal
# Method in brief: as §1
# [18] = molecular target: Neu5Ac(a2-3)Gal(b1-3)GalNAc
# Method in brief: as §1
# [19] = molecular target: Neu5Ac(a2-3)Gal(b1-3)GalNAc(b1-4)[Neu5Ac(a2-8)Neu5Ac(a2-3)]Gal(b1-4)Glc
# Method in brief: as §1
# [20] = molecular target: Neu5Ac(a2-3)Gal(b1-4)GlcNAc
# Method in brief: as §1
# [21] = molecular target: Neu5Ac(a2-3)Gal(b1-4)GlcNAc(b1-6)[Neu5Ac(a2-3)Gal(b1-3)]GalNAc
# Method in brief: as §1
# [22] = molecular target: Neu5Ac(a2-3)Gal(b1-4)[Fuc(a1-3)]GlcNAc(b1-3)Gal(b1-4)GlcNAc
# Method in brief: as §1
# [23] = molecular target: Neu5Ac(a2-3)GalNAc(b1-4)GlcNAc
# Method in brief: as §1
# [24] = molecular target: Neu5Ac(a2-6)Gal(b1-4)GlcNAc(b1-3)Gal(b1-4)[Fuc(a1-3)]GlcNAc(b1-3)Gal(b1-4)[Fuc(a1-3)]GlcNAc
# Method in brief: as §1
# [25] = molecular target: Neu5Gc(a2-3)Gal(b1-3)[Fuc(a1-4)]GlcNAc
# Method in brief: as §1
binder,measurement,setting,value
B1,glycan array binding signal (z-score),Fuc(a1-2)Gal(b1-3)GalNAc,2.96
same,glycan array binding signal (z-score),[1],-0.234
same,glycan array binding signal (z-score),[2],-0.244
same,glycan array binding signal (z-score),[3],-0.242
same,glycan array binding signal (z-score),[4],-0.246
same,glycan array binding signal (z-score),[5],-0.221
same,glycan array binding signal (z-score),Gal(a1-6)Glc,-0.248
same,glycan array binding signal (z-score),Gal(b1-2)Gal,-0.207
same,glycan array binding signal (z-score),[6],-0.225
same,glycan array binding signal (z-score),Gal(b1-3)GalNAc,3.97
same,glycan array binding signal (z-score),[7],-0.179
same,glycan array binding signal (z-score),[8],-0.23
same,glycan array binding signal (z-score),[9],4.09
same,glycan array binding signal (z-score),[10],-0.25
same,glycan array binding signal (z-score),Gal(b1-4)GlcNAc,-0.237
same,glycan array binding signal (z-score),[11],-0.235
same,glycan array binding signal (z-score),[12],-0.264
same,glycan array binding signal (z-score),[13],-0.224
same,glycan array binding signal (z-score),Gal3S(b1-3)GalNAc,5.01
same,glycan array binding signal (z-score),[14],0.868
same,glycan array binding signal (z-score),[15],-0.223
same,glycan array binding signal (z-score),[16],2.86
same,glycan array binding signal (z-score),[17],2.84
same,glycan array binding signal (z-score),GlcNAc(b1-3)GalNAc,1.62
same,glycan array binding signal (z-score),Kdn(a2-3)Gal(b1-3)GalNAc,3.63
same,glycan array binding signal (z-score),Neu5Ac(a2-3)Gal,-0.232
same,glycan array binding signal (z-score),[18],4.27
same,glycan array binding signal (z-score),[19],-0.198
same,glycan array binding signal (z-score),[20],-0.251
same,glycan array binding signal (z-score),[21],1.16
same,glycan array binding signal (z-score),[22],-0.144
same,glycan array binding signal (z-score),[23],-0.247
same,glycan array binding signal (z-score),[24],-0.176
same,glycan array binding signal (z-score),[25],-0.24
